Results as given in PubChem BioAssay (EPA / NIEHS).
Records with an inconclusive call do not appear. Calls of active or inactive are those of the source. Rule for the calls, unless noted: active = hit-call score of the fitted dose curve at least 0.9, where 1 is the maximum; inactive = score below 0.9.

How the values were obtained:
[1] = target: Nuclear respiratory factor 1 (Homo sapiens) (UniProt Q16656); test: ATG_NRF1_CIS: Attagene CIS-FACTORIAL HepG2 Assay for human Nuclear Respiratory Factor 1 (NRF1) Orphan Gene (AID 2282987); conditions: HepG2 NRF1 cis-element reporter, Attagene multiplex; actives raise or lower the signal
Chain of Nuclear respiratory factor 1 (Homo sapiens) (Q16656 whole entry, looked up): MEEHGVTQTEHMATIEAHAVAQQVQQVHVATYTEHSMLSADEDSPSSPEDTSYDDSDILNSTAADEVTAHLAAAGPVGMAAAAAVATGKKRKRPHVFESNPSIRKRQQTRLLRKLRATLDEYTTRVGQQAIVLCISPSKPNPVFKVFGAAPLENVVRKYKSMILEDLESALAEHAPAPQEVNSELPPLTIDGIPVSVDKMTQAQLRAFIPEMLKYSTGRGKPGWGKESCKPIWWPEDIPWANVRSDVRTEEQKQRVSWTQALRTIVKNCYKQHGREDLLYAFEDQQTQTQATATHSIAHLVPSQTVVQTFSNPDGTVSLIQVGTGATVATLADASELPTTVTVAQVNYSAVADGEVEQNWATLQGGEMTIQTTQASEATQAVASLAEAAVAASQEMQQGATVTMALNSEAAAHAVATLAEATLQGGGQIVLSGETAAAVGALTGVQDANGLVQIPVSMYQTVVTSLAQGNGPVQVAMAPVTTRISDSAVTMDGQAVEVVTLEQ
Procedure, shortened: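 Measured: fluorescent reporter-specific RT-PCR products from transfected HepG2 cells, separated by capillary electrophoresis. Exposure lasted 24 h. Analysis used bidirectional curve fitting with DMSO as negative control.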

[2] = ATG_NFI_CIS: Attagene CIS-FACTORIAL HepG2 Assay for human Nuclear Factor I (NFI) (AID 2282989); conditions: HepG2 cis-regulatory reporter, NFI response element transcription; actives raise or lower the signal
Procedure, shortened: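 Cells: human liver HepG2, transiently transfected with promoter-regulated reporter transcription units. Exposure 24 h. Detection: fluorescent RT-PCR products separated by capillary electrophoresis, normalised to DMSO negative control.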

[3] = target: Myc proto-oncogene protein (Homo sapiens) (UniProt P01106); test: ATG_Myc_CIS: Attagene CIS-FACTORIAL HepG2 Assay for human Myelocytomatosis (Myc) Proto-Oncogene Transcription Factor (AID 2282990); conditions: HepG2, Attagene cis-reporter transcription factor activity; actives raise or lower the signal
Chain of Myc proto-oncogene protein (Homo sapiens) (P01106 whole entry, looked up, the tested form may be a part): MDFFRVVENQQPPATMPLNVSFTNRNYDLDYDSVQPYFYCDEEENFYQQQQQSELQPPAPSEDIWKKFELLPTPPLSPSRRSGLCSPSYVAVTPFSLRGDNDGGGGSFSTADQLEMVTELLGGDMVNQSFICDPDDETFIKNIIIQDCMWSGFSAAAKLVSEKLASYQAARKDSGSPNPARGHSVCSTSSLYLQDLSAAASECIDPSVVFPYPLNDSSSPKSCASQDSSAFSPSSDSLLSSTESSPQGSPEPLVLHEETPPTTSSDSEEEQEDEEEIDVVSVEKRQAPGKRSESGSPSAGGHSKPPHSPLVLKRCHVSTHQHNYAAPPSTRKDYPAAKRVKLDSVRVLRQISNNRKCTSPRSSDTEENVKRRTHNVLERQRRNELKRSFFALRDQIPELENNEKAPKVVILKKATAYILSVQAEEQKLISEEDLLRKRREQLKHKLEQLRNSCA
Procedure, shortened: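 After 24 h chemical treatment of HepG2 cells carrying multiplexed cis-regulated reporter constructs, reporter transcripts quantified by RT-PCR and capillary electrophoresis of fluorescent fragments. Gain or loss fitted against DMSO baseline.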

[4] = ATG_Oct_MLP_CIS: Attagene CIS-FACTORIAL HepG2 Assay for human Octamer-Binding Transcription Factor (Oct) (AID 2282993); conditions: HepG2 Attagene cis-factorial Oct reporter, mRNA; actives raise or lower the signal
Procedure, shortened: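 HepG2, transient MRTU transfection, cis promoter elements; 24 h dosing; RT-PCR/CE fluorescence read-out of reporter mRNA; fit both directions vs DMSO.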

[5] = target: Cellular tumor antigen p53 (Homo sapiens) (UniProt P04637); test: ATG_p53_CIS: Attagene CIS-FACTORIAL HepG2 Assay for human p53 Transcription Factor (AID 2282994); conditions: HepG2 p53 cis-element reporter, Attagene mRNA; actives raise or lower the signal
Chain of Cellular tumor antigen p53 (Homo sapiens) (P04637 whole entry, looked up): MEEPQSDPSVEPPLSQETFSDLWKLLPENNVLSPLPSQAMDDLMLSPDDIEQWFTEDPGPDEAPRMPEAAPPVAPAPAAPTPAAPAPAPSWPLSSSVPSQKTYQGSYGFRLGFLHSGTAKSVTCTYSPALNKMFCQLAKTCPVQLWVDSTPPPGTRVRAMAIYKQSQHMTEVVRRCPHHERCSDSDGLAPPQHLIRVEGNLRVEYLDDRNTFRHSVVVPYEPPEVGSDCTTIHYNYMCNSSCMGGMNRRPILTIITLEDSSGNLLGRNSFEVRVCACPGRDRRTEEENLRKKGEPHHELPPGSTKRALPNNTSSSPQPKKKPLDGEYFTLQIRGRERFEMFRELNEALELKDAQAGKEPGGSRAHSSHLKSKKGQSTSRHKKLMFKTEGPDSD
Procedure, shortened: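 Multiplexed reporter mRNA assay in human HepG2 liver cells; cis-regulated units report endogenous factor activity. Values come from bidirectional curve fitting against DMSO negative control after 24 h treatment.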

[6] = BSK_3C_TissueFactor: BioMAP Diversity Plus: 3C Assay for Tissue Factor Biomarker Activity (AID 2282997); conditions: BioMAP 3C HUVEC, tissue factor biomarker readout; actives raise or lower the signal
Procedure, shortened: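 ELISA read-out of Tissue Factor levels on human umbilical vein endothelium collected 24 h after chemical dosing. Gain or loss of signal was fitted relative to DMSO.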

[7] = BSK_3C_uPAR: BioMAP Diversity Plus: 3C Assay for Urokinase-type plasminogen activator receptor (uPAR) Biomarker Activity (AID 2282998); conditions: BioMAP 3C HUVEC, uPAR biomarker ELISA; actives raise or lower the signal
Procedure, shortened: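 A multiplexed primary-cell system built on human umbilical vein endothelium was used, with chemical present for 24 h before reading. Cell-surface uPAR was detected by ELISA; signal change in either direction counted against DMSO.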

[8] = BSK_3C_VCAM1: BioMAP Diversity Plus: 3C Assay for Vascular cell adhesion molecule 1 (VCAM1) Biomarker Activity (AID 2282999); conditions: BioMAP 3C HUVEC, VCAM1 ELISA, cytokine-stimulated; actives raise or lower the signal
Procedure, shortened: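 Endothelial cells from human umbilical vein are treated with test chemical. At 24 h, VCAM-1 is measured by ELISA, and responses in either direction are fitted relative to DMSO.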

[9] = BSK_4H_Eotaxin3: BioMAP Diversity Plus: 4H Assay for Eotaxin 3 Biomarker Activity (AID 2283000); conditions: primary human endothelial cells (HUVEC); actives raise or lower the signal;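 note: CCL26 protein level quantified by ELISA in parallel with SRB cytotoxicity check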
Procedure, shortened: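 Chemicals were added to human umbilical vein endothelium cultures, and Eotaxin-3 was quantified by ELISA at 24 h. Values were derived by bidirectional fitting with DMSO serving as negative control and activity baseline.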

[10] = target: human Peroxisome Proliferator-activated Receptor alpha (PPARa), PPARA (gene 5465) (UniProt Q07869); test: ATG_PPARa_TRANS: Attagene TRANS-FACTORIAL HepG2 Assay for human Peroxisome Proliferator-activated Receptor alpha (PPARa) (AID 2283001; active = hit-call score of the fitted dose curve at least 0.9, where 1 is the maximum)
Chain of human Peroxisome Proliferator-activated Receptor alpha (PPARa), PPARA (gene 5465) (Q07869 whole entry, looked up, the tested form may be a part): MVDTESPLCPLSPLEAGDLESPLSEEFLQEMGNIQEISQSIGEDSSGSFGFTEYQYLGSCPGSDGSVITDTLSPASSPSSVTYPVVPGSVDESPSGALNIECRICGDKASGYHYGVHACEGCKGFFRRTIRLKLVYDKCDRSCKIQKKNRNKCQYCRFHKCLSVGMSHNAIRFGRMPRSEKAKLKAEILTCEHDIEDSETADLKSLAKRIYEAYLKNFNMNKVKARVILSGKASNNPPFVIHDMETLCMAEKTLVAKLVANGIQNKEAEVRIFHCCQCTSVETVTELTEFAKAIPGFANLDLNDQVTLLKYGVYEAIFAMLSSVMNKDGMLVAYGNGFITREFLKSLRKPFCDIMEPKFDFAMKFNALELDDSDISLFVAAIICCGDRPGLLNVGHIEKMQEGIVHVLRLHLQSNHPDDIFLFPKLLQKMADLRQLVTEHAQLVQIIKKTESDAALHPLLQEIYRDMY
Procedure, shortened: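 Reporter transcripts from GAL4-UAS units in transfected HepG2 were quantified 24 h after dosing. Detection used reverse transcription, PCR, fluorescent primer extension and capillary electrophoresis, with DMSO as baseline.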

[11] = read-out: Intercellular Adhesion Molecule 1 (ICAM1), ICAM1 (gene 3383); test: BSK_3C_ICAM1: BioMAP Diversity Plus: 3C Assay for Intercellular Adhesion Molecule 1 (ICAM1) Biomarker Activity (AID 2283003); conditions: primary human endothelial cells (HUVEC); actives raise or lower the signal
Procedure, shortened: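 Human vascular endothelial primary cells, 3C conditions, 24 h treatment. ICAM-1 by ELISA.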

[12] = BSK_3C_Proliferation: Cell Proliferation Assessment in the BioMAP Diversity Plus: 3C Assay (AID 2283006); conditions: primary human endothelial cells (HUVEC);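 for AC50: potency may reflect either rise or fall in cell number versus DMSO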
Procedure, shortened: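 Proliferation of human vascular endothelial primary cells after 48 h dosing, quantified as SRB-stained protein at 560 nm relative to DMSO.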

[13] = target: Peroxisome proliferator-activated receptor gamma (Homo sapiens) (UniProt P37231); test: ATG_PPARg_TRANS: Attagene TRANS-FACTORIAL HepG2 Assay for human Peroxisome Proliferator-activated Receptor-gamma (PPARg) (AID 2283007; active = hit-call score of the fitted dose curve at least 0.9, where 1 is the maximum)
Chain of Peroxisome proliferator-activated receptor gamma (Homo sapiens) (P37231 whole entry, looked up): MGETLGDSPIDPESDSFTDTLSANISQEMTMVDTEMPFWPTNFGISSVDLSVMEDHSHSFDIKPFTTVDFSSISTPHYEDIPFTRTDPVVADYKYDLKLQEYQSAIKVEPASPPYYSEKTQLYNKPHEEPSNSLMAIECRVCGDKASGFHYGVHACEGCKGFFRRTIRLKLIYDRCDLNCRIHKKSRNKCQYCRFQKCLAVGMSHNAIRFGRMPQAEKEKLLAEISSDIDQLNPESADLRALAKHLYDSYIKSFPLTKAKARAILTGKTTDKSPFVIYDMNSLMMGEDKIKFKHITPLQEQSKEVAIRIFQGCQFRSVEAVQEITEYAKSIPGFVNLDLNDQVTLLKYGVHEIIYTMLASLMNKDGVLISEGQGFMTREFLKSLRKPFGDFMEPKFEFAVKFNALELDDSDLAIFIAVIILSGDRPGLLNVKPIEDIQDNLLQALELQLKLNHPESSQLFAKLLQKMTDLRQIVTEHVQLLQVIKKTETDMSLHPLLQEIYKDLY
Procedure, shortened: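 Twenty-four hours after chemical dosing of transiently transfected HepG2 cells, isolated RNA was converted to cDNA, reporter sequences amplified and 6-FAM-labelled, then HpaI-digested and analysed by capillary electrophoresis. Signal increase against DMSO was fitted.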

[14] = target: human Peroxisome Proliferator-activated Receptor delta (PPARd), PPARD (gene 5467) (UniProt Q03181); test: ATG_PPARd_TRANS: Attagene TRANS-FACTORIAL HepG2 Assay for human Peroxisome Proliferator-activated Receptor delta (PPARd) (AID 2283002; active = hit-call score of the fitted dose curve at least 0.9, where 1 is the maximum)
Chain of human Peroxisome Proliferator-activated Receptor delta (PPARd), PPARD (gene 5467) (Q03181 whole entry, looked up, the tested form may be a part): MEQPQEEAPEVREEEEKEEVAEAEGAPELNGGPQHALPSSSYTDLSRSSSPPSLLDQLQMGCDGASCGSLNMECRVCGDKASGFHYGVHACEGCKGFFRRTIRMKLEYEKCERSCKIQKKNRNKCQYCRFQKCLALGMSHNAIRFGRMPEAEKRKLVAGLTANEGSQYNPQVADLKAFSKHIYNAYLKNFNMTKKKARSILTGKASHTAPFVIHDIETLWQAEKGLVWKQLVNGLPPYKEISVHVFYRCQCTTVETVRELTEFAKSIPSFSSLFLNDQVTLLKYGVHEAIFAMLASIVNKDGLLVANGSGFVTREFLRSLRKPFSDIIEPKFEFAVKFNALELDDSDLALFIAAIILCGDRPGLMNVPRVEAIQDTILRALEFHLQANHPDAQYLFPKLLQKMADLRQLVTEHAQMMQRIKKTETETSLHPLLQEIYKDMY
Procedure, shortened: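 Read-out is induced reporter mRNA, quantified by RT-PCR with fluorescent labelling and capillary electrophoresis after 24 h dosing. Cells are HepG2 transiently carrying multiple GAL4-UAS reporter units driven by exogenous NR-GAL4 chimeras; DMSO serves as baseline.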

[15] = target: human Retinoic Acid Receptor beta (RARb), RARB (gene 5915) (UniProt P10826); test: ATG_RARb_TRANS: Attagene TRANS-FACTORIAL HepG2 Assay for human Retinoic Acid Receptor beta (AID 2283004; active = hit-call score of the fitted dose curve at least 0.9, where 1 is the maximum)
Chain of human Retinoic Acid Receptor beta (RARb), RARB (gene 5915) (P10826 whole entry, looked up): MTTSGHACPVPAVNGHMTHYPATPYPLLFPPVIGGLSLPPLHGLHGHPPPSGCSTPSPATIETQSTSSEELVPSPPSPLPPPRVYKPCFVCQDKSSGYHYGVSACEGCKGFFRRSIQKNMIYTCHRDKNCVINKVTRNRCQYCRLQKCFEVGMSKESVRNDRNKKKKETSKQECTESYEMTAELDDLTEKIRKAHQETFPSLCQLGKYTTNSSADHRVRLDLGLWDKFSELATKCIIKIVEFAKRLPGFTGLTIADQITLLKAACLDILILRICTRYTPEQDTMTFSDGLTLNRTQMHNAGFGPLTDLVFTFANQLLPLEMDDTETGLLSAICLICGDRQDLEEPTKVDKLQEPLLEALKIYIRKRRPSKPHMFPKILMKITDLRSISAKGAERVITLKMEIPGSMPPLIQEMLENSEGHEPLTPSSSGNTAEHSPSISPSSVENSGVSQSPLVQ
Procedure, shortened: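 Transient transfection of HepG2 with multiple reporter units → chemical dosing, 24 h → total RNA isolation → RT with oligo(dT) → reporter-specific PCR, 6-FAM primer extension, HpaI digest → capillary electrophoresis. Positive direction vs DMSO control.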

[16] = target: Nuclear receptor subfamily 1 group I member 2 (Homo sapiens) (UniProt O75469); test: ATG_PXR_TRANS: Attagene TRANS-FACTORIAL HepG2 Assay for human Pregnane X Receptor (PXR) (AID 2283008; active = hit-call score of the fitted dose curve at least 0.9, where 1 is the maximum)
Chain of Nuclear receptor subfamily 1 group I member 2 (Homo sapiens) (O75469 whole entry, looked up, the tested form may be a part): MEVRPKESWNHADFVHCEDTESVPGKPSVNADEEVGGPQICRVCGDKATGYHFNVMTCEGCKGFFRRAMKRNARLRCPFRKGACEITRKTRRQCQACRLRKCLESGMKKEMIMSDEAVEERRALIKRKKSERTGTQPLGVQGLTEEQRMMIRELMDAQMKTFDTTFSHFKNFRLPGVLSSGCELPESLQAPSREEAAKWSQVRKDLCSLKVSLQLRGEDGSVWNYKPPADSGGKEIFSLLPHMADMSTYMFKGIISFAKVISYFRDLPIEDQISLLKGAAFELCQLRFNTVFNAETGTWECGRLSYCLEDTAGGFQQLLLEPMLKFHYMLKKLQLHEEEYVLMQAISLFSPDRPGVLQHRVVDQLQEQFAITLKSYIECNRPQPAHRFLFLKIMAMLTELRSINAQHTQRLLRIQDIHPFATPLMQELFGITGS
Procedure, shortened: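 Measures mRNA induction of a GAL4-UAS-driven reporter in human HepG2 cells transiently expressing PXR fused to Gal4, following 24 h treatment. DMSO served as negative control and baseline.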

[17] = target: human Retinoic Acid Receptor gamma (RARg), RARG (gene 5916) (UniProt P13631); test: ATG_RARg_TRANS: Attagene TRANS-FACTORIAL HepG2 Assay for human Retinoic Acid Receptor gamma (RARg) (AID 2283009; active = hit-call score of the fitted dose curve at least 0.9, where 1 is the maximum)
Chain of human Retinoic Acid Receptor gamma (RARg), RARG (gene 5916) (P13631 whole entry, looked up, the tested form may be a part): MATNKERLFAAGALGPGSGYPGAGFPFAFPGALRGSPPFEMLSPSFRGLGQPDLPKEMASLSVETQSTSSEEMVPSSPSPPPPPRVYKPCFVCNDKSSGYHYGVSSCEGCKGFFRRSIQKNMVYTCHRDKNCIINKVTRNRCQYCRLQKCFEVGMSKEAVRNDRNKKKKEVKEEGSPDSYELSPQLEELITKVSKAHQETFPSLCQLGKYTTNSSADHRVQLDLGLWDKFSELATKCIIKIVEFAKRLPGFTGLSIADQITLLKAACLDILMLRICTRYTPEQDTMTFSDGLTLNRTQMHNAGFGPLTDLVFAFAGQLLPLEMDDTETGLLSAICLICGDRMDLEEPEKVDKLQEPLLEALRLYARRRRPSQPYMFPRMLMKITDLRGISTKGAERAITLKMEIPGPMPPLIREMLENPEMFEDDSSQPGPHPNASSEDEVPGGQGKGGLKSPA
Procedure, shortened: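 HepG2, RARg-GAL4 TRANS system, 24 h exposure; reporter mRNA by RT-PCR + CE fluorescence; increase over DMSO.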

[18] = target: Retinoic acid receptor alpha (Homo sapiens) (UniProt P10276); test: ATG_RARa_TRANS: Attagene TRANS-FACTORIAL HepG2 Assay for human Retinoic Acid Receptor alpha (RARa) (AID 2283005; active = hit-call score of the fitted dose curve at least 0.9, where 1 is the maximum)
Chain of Retinoic acid receptor alpha (Homo sapiens) (P10276 whole entry, looked up, the tested form may be a part): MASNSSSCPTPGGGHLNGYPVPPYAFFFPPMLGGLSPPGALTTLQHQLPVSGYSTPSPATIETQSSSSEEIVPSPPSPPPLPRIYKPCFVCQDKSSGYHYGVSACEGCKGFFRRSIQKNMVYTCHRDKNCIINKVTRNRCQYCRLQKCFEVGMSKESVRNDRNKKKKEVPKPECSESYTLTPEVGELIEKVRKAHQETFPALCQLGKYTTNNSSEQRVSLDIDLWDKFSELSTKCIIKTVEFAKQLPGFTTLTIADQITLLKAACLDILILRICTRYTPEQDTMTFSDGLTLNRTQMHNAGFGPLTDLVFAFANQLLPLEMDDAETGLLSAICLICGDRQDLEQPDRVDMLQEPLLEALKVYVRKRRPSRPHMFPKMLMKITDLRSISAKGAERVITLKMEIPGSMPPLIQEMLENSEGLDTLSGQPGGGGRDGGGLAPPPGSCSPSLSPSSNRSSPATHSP
Procedure, shortened: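 Reporter transcripts, measured by RT-PCR with fluorescent labeling and capillary electrophoresis after 24 h dosing, reflect activity of an exogenous human RARa–GAL4 fusion in transiently transfected HepG2. Fitted for increase relative to DMSO.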

Measured: AC50

CC(=O)c1ccccc1
not listed: [14] | [15] | [16] | [17] | [18]
inactive: all other assays above

c1ccc2cc3ccccc3cc2c1
not listed: [6] | [11] | [13] | [18]
inactive: all other assays above

NC(=O)N(O)[C@@H]1COc2cc(OCc3ccccc3)ccc21
not listed: [5] | [14] | [17] | [18]
inactive: all other assays above

CCCCN1C(=O)[C@@H]([C@H](O)C2CCCCC2)NC(=O)C12CCN(Cc1ccc(Oc3ccc(C(=O)O)cc3)cc1)CC2
active: [5] 93.5 µM | [7] 26.7 µM | [12] 28.2 µM
not listed: [6] | [15] | [17] | [18]
inactive: all other assays above

CC(C)c1nnc2ccc(-c3ocnc3-c3cc(F)ccc3F)cn12
active: [4] 130 µM | [6] 0.743 µM
not listed: [1] | [2]
inactive: all other assays above

FC(F)C(F)(F)COCC1CO1 (centres undefined)
not listed: [10] | [15] | [16] | [17] | [18]
inactive: all other assays above
